Screening data deposited in PubChem BioAssay by National Center for Advancing Translational Sciences (NCATS).
Shown is part of a subset that was picked to be rich in hits.
AmpC inh detg: inhibitors of E. coli AmpC beta-lactamase with detergent. P00811. AmpC hydrolysis of nitrocefin, absorbance 480 nm, 0.01% Triton. Potency, µM (doses to about 114 µM), hits mostly inhibitors. actives 0.041% (n = 370,000). AID 485294; note: nearly all actives have a fitted effect of over 25% in size
Target sequence (P00811 whole entry, looked up): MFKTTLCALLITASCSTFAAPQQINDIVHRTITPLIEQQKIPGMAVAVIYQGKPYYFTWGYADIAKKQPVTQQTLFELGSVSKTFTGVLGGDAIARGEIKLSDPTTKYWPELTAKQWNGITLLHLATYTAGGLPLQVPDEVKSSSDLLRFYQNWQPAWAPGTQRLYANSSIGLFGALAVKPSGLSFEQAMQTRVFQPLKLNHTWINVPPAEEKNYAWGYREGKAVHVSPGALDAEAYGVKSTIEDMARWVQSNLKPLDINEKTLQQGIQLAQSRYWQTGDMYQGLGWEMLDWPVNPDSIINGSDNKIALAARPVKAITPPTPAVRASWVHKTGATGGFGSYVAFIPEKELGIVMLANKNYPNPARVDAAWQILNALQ
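20 mM phosphate pH 7.0 + 0.01% (detergent screen) or 0.0001% Triton X-100; 5.3 nM AmpC reagent; cpd preinc 15 min RT; nitrocefin (800 uM stock) to start; A480 q20 s × 4 min; Activity was normalised to no-enzyme and no-compound control wells.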
Shiga inhibitor: blocks Shiga toxin action in Vero cells. Vero cells, Shiga toxin protein synthesis inhibition reporter. inhibition, % at 38.7 µM. actives 9.2% (n = 290,000). AID 2315; in the data active = inhibition mostly above about 28%, no sharp cut-off; inactive = mostly below about 43%
Cycloheximide cs: counter-screen for Shiga toxin inhibitors: cycloheximide protein synthesis inhibition; cell reporter, cycloheximide protein synthesis inhibition counterscreen; max response, %; actives 12% (n = 300,000); AID 2314; in the data active = max response mostly above about 13%, no sharp cut-off; inactive = mostly below about 14%; note: read at 38.3 µM for the half of the compounds with a filed dose
NS1 function inh: inhibitors of influenza NS1 protein function; Potency, µM (series often up to 46.1 µM); actives 0.4% (n = 270,000); AID 2326; calls by dose curve; note: actives are rising curves; nearly all actives have a fitted effect of over 50% in size
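Recovery from NS1-induced slow growth read by OD600 in budding yeast switched to galactose assay medium (pH 6.0, -URA) at 1:100 dilution. Compound 23 nl per well; the matching strain lacking NS1 serves as control.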
AmpC inh no detg: blocks E. coli AmpC beta-lactamase in detergent-free assay. P00811. AmpC nitrocefin hydrolysis, absorbance 480 nm, 0.0001% Triton. Potency, µM (titrated, usually from 57.1 µM), hits mostly inhibitors. actives 0.52% (n = 330,000). AID 485341; note: nearly all actives have a fitted effect of over 20% in size
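AmpC (5.3 nM in the dispensed reagent) in 20 mM phosphate pH 7.0 with 0.01% (detergent screen) or 0.0001% Triton X-100 was preincubated with compounds for 15 min at room temperature. Nitrocefin was then added from an 800 uM solution, and hydrolysis was followed at 480 nm.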
Hits are given with their value; 0 = inactive; ? = inconclusive; - = no result shown; [ ] = remark or other dose. Unless noted, calls come from the whole dose curve; as a rule, active = well fitted curve in the direction sought with a large enough effect; inconclusive = small, poorly fitted or top-dose-only effect, or another doubt; inactive = no such curve, though single readings can be large; an effect the other way counts as inactive or inconclusive.

SMILES | AmpC inh detg | Shiga inhibitor | Cycloheximide cs | NS1 function inh | AmpC inh no detg
CCOc1ccc(CN2CCN(Cc3[nH]c4ccccc4c3C)CC2CCO)cc1 (stereo not drawn) | 0 | 0 | 0 | 0 | 0
COc1ccc(CNc2nc3ccccc3n2C)c(OC)c1 | 0 | 81.9 | 39.8 | 0 | 0
CC1(c2ccc(Cl)cc2)NC(=O)N(CN2CCOCC2)C1=O (stereo not drawn) | 0 | 0 | 0 | 0 | 0
CC(C)c1ccc(C(=O)NNC(=O)C2C3CCC(C3)C2C(=O)O)cc1 (stereo not drawn) | 0 | 101 | 39 | 0 | 0
COc1ccc(OCc2cc(C(=O)NC3Cc4ccccc4C3)no2)c(Cl)c1 | 0 | 0 | 0 | 0 | 0
COc1ccc(C(=O)COc2ccc(F)cc2)c(O)c1 | 0 | 69 | 29 | 0 | 0
Clc1ccc(-c2ncc3ccccn23)cc1 | 0 | 0 | 0 | 0 | 0
C=CCn1c(=N)c(C(=O)NCCCOC)cc2c(=O)n3cccc(C)c3nc21 | 0 | 0 | 0 | ? | 0
CS(=O)(=O)c1ccc2nc(NC(=O)CN3CCOCC3)sc2c1 | 0 | - | 0 | 0 | 0
C=CCNC(=S)NNC(=O)COc1ccc2cc(Br)ccc2c1 | 0 | 100.6 | 43.6 | 0 | 0
Cc1ccc(NC(=O)c2cc(C)on2)cc1 | 0 | 0 | 56 | 0 | 0
COc1ccc2nc(NC(=O)c3ccccc3-c3ccccc3C(=O)O)sc2c1 | 0 | 0 | 0 | 0 | 0
CCOc1ccccc1NC(=O)N1CCN(S(=O)(=O)c2ccc3c(ccn3C)c2)CC1 | 0 | - | - | - | -
c1ccc(-c2ccc(-c3ccccn3)s2)nc1 | 0 | 132 | 45 | 0 | 0
Cc1ccc(C2(C)NC(=O)N(CC(=O)Nc3ccccc3C(=O)NC3CCCC3)C2=O)cc1 (stereo not drawn) | 0 | - | - | - | 0
COc1ccc(/C=C/C(=O)c2c(O)cc(C)oc2=O)c(OC)c1 | 0 | 0 | 24 | 0 | 0
Cc1ccc(N=c2c([N+](=O)[O-])nn(-c3ccc4c(c3)OCCO4)n2O)cc1F | 0 | 141 | 33 | - | ?
OC(CCN1CCCCC1)c1ccc(-c2ccccc2)cc1 (stereo not drawn) | 0 | 72.1 | 51.7 | 0 | 0
Cc1ccc(S(=O)(=O)N2CCN(Cc3ccc4c(c3)OCO4)CC2)cc1 | 0 | - | - | - | -
Clc1cc(Cl)cc(Nc2ncnc(-n3cccc3)n2)c1 | 0 | 0 | 0 | 0 | 0
CC(C)(C)n1ncc2c(=O)n(CC(=O)N3CCc4ccccc43)cnc21 | 0 | 69 | 12 | 0 | 0
CC(NC(=O)COC(=O)c1ccc(CO)cc1)C1CC2CCC1C2 (stereo not drawn) | 0 | - | - | - | 0
COc1ccc(NC(=O)CC(C)c2ccccc2)c([N+](=O)[O-])c1 (stereo not drawn) | 0 | 0 | 19 | 0 | 0
COc1ccc(-c2cc(C(=O)Nc3cc(C)ccc3O)no2)cc1OC | 0 | - | - | - | -
Nc1ncc(Br)cc1S(=O)(=O)NCCC(=O)NCCc1ccccc1 | 0 | 0 | 26.9 | 0 | 0
SMILES | AmpC inh detg | Shiga inhibitor | Cycloheximide cs | NS1 function inh | AmpC inh no detg
CC(=O)c1ccc(OCC(=O)Nc2ccc(N3CCCCC3)cc2)cc1 | 0 | - | - | - | 0
C#CC(CC)(CC)NC(=S)Nc1ccc(S(N)(=O)=O)cc1 | 0 | 44 | 12 | 0 | 0
Cc1nc(NC(=O)c2ccc(Br)o2)ccc1Br | 0 | 63 | 36 | 0 | 0
Cc1ccnc(NC(=O)c2sc3ccccc3c2Cl)c1 | 0 | 89.2 | 42.2 | 0 | 0
COc1ccc([C@H]2CC(=O)C=C(c3cccc4c3Oc3ccccc3S4)C2)cc1OC | 0 | - | - | - | 0
Cc1cc(C)c(C)c(S(=O)(=O)NCc2ccc(C(=O)N3CCCCC3)cc2)c1C | ? | 0 | 22.0 | 0 | 0
Cc1cccc(C)c1OCc1cc(C(=O)NCc2ccc(Cl)s2)no1 | 0 | 0 | 17.7 | 0 | 0
CCC(=O)c1ccc(OCC(O)Cn2nc(C)cc2C)cc1 (stereo not drawn) | 0 | 0 | 0 | 0 | 0
CCc1ccc(Nc2nnc(SCC(=O)N(C)C3CCS(=O)(=O)C3)s2)cc1 (stereo not drawn) | 0 | 0 | 17 | 0 | 0
Cc1cc(N/N=C2\CC(C)CC(C)(C)C2)nc2ccccc12 (stereo not drawn) | ? | 27.1 | 35.2 | - | 0[11.4 µM]
Cn1cccc1C(C#N)c1ncc(C(F)(F)F)cc1Cl (stereo not drawn) | 0 | 0 | 0 | 0 | 0
c1ccc2oc(C3=NNC(=NC4CC4)SC3)cc2c1 | 0 | 0 | 41 | 0 | ?
CC(C)c1ccc(C(=O)NNC(=O)c2ccncc2)cc1 | 0 | 0 | 0 | 0 | 0
CCOC(=O)c1cc(NC(=O)N2CCCc3ccccc32)c(C)nc1C | 0 | 0 | 20 | 0 | 0
O=C(NCc1ccco1)c1cnc2ccccn2c1=O | ? | 0 | 0 | 0 | 0
